Results as given in PubChem BioAssay (Tox21).
Results filed as inconclusive are left out. Activity calls are given as the source filed them. Unless noted, calls follow the shape of the dose curve; as a rule, active = well fitted curve in the direction sought with a large enough effect in the repeat runs; inconclusive = weak or mixed curves; inactive = no such curve, though single readings can be large; an effect the other way counts as inactive or inconclusive.

Key:
[1] = qHTS assay to identify small molecule agonists of the vitamin D receptor (VDR) signaling pathway - cell viability counter screen (AID 743224); also: series mostly up to about 63 µM; nearly all actives have a fitted effect of over 50% in size
How it was run: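 Counter screen for cytotoxicity: VDR-bla cells at 2,000 cells/well, 16 h compound exposure, then CellTiter-Glo luminescence after the beta-lactamase measurement.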

[2] = qHTS assay to identify small molecule antagonists of the vitamin D receptor (VDR) signaling pathway - cell viability counter screen (AID 743225); also: nearly all actives have a fitted effect of over 50% in size
How it was run: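 VDR-bla HEK 293T cells, 4 h pre-incubation at 37C, then compound plus 1-alpha,25-dihydroxyvitamin D3 (3 nM final) for 16 h. After the beta-lactamase FRET read, CellTiter-Glo was added to the same wells; luminescence after 30 min at room temperature.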

[3] = qHTS assay to identify small molecule agonists of the NFkB signaling pathway (AID 1159509; active = well fitted curve in the direction sought with a large enough effect in the signal ratio in the repeat runs, not every such curve was filed as active; the % refers to the signal ratio; also: series mostly up to about 61 µM)
How it was run: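 Agonist activity was read as beta-lactamase-driven FRET change (460 and 530 nm emission, 405 nm excitation) following 1.5 hr substrate loading at room temperature. Beforehand, ME-180 NFkB-bla reporter cells were treated with compounds for 5 hr at 37 C.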

[4] = qHTS assay to identify small molecule agonists of the NFkB signaling pathway - cell viability counter screen (AID 1159515; calls by dose curve; also: series mostly up to about 61 µM; nearly all actives have a fitted effect of over 55% in size)
How it was run: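 Counter screen run alongside the NFkB-bla agonist assay: ME-180 reporter cells exposed to compounds for 5 hr, then lysed with CellTiter-Glo in the same wells. Luminescence, read after 30 min, reflects viable cells.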

[5] = qHTS assay to identify small molecule agonists of the endoplasmic reticulum stress response signaling pathway (AID 1159516; active = well fitted activation curve with a large enough effect in the signal ratio in the repeat runs, not every such curve was filed as active; the % refers to the signal ratio)
How it was run: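 For this screen, HeLa cells stably carrying beta-lactamase under the ER stress response element received test compounds, positive controls or DMSO for 5 hr at 37 C; B/G FRET substrate was then added and dual-wavelength emission recorded.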

[6] = qHTS assay to identify small molecule agonists of the endoplasmic reticulum stress response signaling pathway - cell viability counter screen (AID 1159517; calls by dose curve; also: series mostly up to about 61 µM; nearly all actives have a fitted effect of over 50% in size)
How it was run: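 In parallel with the ESRE reporter read, cytotoxicity was scored by CellTiter-Glo luminescence (30 min, room temperature) on HeLa ESRE-bla cells dosed for 5 hr.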

[7] = qHTS assay to identify small molecule antagonists of the retinoid-related orphan receptor gamma (ROR-gamma) signaling pathway - cell viability counter screen (AID 1159520); also: nearly all actives have a fitted effect of over 50% in size
How it was run: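 Tet-on ROR gamma CHO cells were given compounds for 2 hr, then doxycycline hyclate at 1 uM final, and incubated 16 hr at 37 C. Viability was measured as ATP content by CellTiter-Glo luminescence.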

[8] = qHTS assay to identify small molecule agonists of the AP-1 signaling pathway - cell viability counter screen (AID 1159525; calls by dose curve; also: nearly all actives have a fitted effect of over 55% in size)
How it was run: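 Same-well cytotoxicity counter screen of the Tox21 10K library in ME-180 cells. The readout is ATP-dependent luminescence after 5 h compound treatment. Data are normalised to DMSO and tetra n-octyl ammonium bromide controls.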

[9] = qHTS assay to identify small molecule agonists of the AP-1 signaling pathway (AID 1159526; calls by dose curve)
[10] = qHTS assay to identify small molecule agonists of the RXR signaling pathway - cell viability counter screen (AID 1159529)
How it was run: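 RXR-alpha-UAS-bla HEK 293T cells in medium with 2% charcoal-stripped FBS were preincubated 5 hr, then exposed to compounds for 16 hr at 37 C. Viability was read as CellTiter-Glo luminescence after 30 min at room temperature.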

[11] = qHTS assay to identify small molecule antagonists of the retinoid acid receptor (RAR) signaling pathway - cell viability counter screen (AID 1159551); also: nearly all actives have a fitted effect of over 35% in size
How it was run: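 Measured by luminescent ATP detection, viability reflects C3RL4 cells treated 6 h at 37 C with test chemicals in the presence of 1 uM (final) retinol.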

[12] = qHTS assay to identify small molecule antagonists of the retinoic acid receptor (RAR) signaling pathway (AID 1159552; also: nearly all actives have a fitted effect of over 50% in size)
How it was run: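 RARE-luc C3RL4 cells; cpds + 1 uM (final) retinol, 6 hr, 37 C/5% CO2; luciferase reagent, 30 min RT, luminescence readout. Inhibitors of retinol-driven signal scored.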

[13] = qHTS assay to identify small molecule agonists of the retinoic acid receptor (RAR) signaling pathway (AID 1159553)
How it was run: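 6 hr compound exposure (DMSO vehicle) of overnight-plated C3RL4 RARE-luc cells at 37 C; luminescence quantified after 30 min RT with luciferase reagent.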

[14] = biological target: Nuclear receptor ROR-gamma (Homo sapiens) (UniProt P51449); experiment: qHTS assay to identify small molecule antagonists of the retinoid-related orphan receptor gamma (ROR-gamma) signaling pathway (AID 1159521)
How it was run: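 Tet-on RORγ CHO cells carrying a ROR response element–luciferase reporter were pretreated with compounds for 2 h, then induced with 1 uM (final) doxycycline hyclate for 16 h at 37 C. Antagonism was read as decreased ONE-Glo luminescence.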

Measured: Potency

CCOC(OCC)OCC
not listed: [14]
inactive: all other assays above

c1ccc(CN(Cc2ccccc2)Cc2ccccc2)cc1
not listed: [1] | [10]
inactive: all other assays above

CC1(C)CC(O)CC(C)(C)N1[O]
not listed: [7]
inactive: all other assays above

C=Cc1ccc(C=C)cc1
not listed: [7] | [12] | [13]
inactive: all other assays above

Oc1ccc(CCNCCCCCCNCCc2ccccc2)cc1O
not listed: [1] | [10] | [14]
inactive: all other assays above

O=[N+]([O-])c1ccccc1CCO
not listed: [7]
inactive: all other assays above

Clc1cccc(C(c2ccc3nc[nH]c3c2)n2ccnc2)c1 (stereo not drawn)
not listed: [12] | [13] | [14]
inactive: all other assays above

O=c1[nH]nc(-c2ccc([N+](=O)[O-])o2)o1
not listed: [13] | [14]
inactive: all other assays above

O=C1c2ccccc2C(=O)C1c1ccc2cc(S(=O)(=O)O)cc(S(=O)(=O)O)c2n1
not listed: [13] | [14]
inactive: all other assays above

[O-][n+]1ccc(Cl)cc1
not listed: [14]
inactive: all other assays above

CCCCCC1CCC(=O)O1 (stereo not drawn)
not listed: [2] | [7] | [12] | [13]
inactive: all other assays above

C[C@H](N)C(=O)N[C@@H](C)C(=O)NC1[C@H]2CN(c3nc4c(cc3F)c(=O)c(C(=O)O)cn4-c3ccc(F)cc3F)C[C@@H]12 (stereo partly drawn)
not listed: [10] | [13] | [14]
inactive: all other assays above

CC(C)=CCC[C@H](C)CCO
not listed: [7] | [11]
inactive: all other assays above

CCCOC(C)=O
not listed: [7]
inactive: all other assays above

O=C(c1ccc(Cl)cc1)c1ccc(Cl)cc1
not listed: [14]
inactive: all other assays above

Sc1nc(S)nc(S)n1
not listed: [12] | [13] | [14]
inactive: all other assays above

O=C(O)CCc1nc2ccccc2[nH]1
not listed: [7] | [10]
inactive: all other assays above

CCCCOc1ccc(N)cc1
not listed: [7] | [13]
inactive: all other assays above

CC1(C)C(=O)NC(=O)N1CO
not listed: [12] | [13] | [14]
inactive: all other assays above

O=C(O)c1ccc2cc(O)ccc2c1
not listed: [7] | [13]
inactive: all other assays above
